The record followed here is the supplement of paper PMC3334620.

The full ranking holds about 33,000 sequences; the median of “E-score (-0.5 to 0.5)” is about -0.012, and the highest 2% start at about 0.27. The entries come from a sample that favours the highest values as a whole.

The assay concerns the target T1, Vhr1 (UniProt P40522).
T1 sequence: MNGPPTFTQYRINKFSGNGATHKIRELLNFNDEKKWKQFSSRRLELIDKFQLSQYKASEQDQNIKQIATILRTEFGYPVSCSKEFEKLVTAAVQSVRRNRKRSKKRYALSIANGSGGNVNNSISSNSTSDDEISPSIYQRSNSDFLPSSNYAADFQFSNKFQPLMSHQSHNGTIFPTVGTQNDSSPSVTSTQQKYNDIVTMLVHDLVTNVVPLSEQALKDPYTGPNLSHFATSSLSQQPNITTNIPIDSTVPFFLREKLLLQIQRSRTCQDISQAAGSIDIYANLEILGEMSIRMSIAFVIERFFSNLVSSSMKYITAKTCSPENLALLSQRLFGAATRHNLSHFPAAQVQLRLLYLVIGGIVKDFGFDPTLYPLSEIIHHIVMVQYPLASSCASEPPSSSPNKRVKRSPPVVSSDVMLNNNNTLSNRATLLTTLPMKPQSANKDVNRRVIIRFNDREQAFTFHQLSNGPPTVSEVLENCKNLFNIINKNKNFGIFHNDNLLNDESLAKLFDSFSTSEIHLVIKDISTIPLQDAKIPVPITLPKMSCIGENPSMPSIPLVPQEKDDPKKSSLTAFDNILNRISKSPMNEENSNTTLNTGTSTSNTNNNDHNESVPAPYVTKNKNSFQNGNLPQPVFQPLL
Description: PBM E-score (8-mer binding enrichment) (E-score (-0.5 to 0.5)); higher = stronger / more preferred TF binding. As to conditions: protein concentration: 200 nM; construct: GST-full length. On the procedure:
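Universal 'all 10-mer' protein binding microarrays (Agilent AMADID 015681) probed with GST-tagged S. cerevisiae TFs (full-length or DBD) made by in vitro transcription/translation (PURExpress), about 100-200 nM. Bound TF was detected with fluorescent anti-GST. Each ungapped 8-mer (which stands for itself and its reverse complement) is scored by the PBM enrichment score (E-score), a modified Wilcoxon-Mann-Whitney statistic from -0.5 to +0.5, computed with the Universal PBM Analysis Suite. Scale: above 0.35 generally sequence-specific binding.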
Take CTCCATCC: the “PBM E-score” value was determined as -0.162.
Regarding AAGCCTCG, the “PBM E-score” value was determined as 0.00094.
The figure for TAGTAGAA is -0.199.
The figure for TACTCCTA is 0.123; for AAGGCAGC it is -0.132; for AATTTAGG it is 0.0535.
In the case of CACAGACG, the “PBM E-score” value was found to be 0.104.
In the case of AAGAGGAT, the “PBM E-score” value came out at -0.0743.
Under TACCGCGA stands 0.107; under CACTGATA, 0.0775.
The figure for CAGAGTGA is 0.0508; for ACCGCCCG it is -0.058.
Under TAGGTTGA stands 0.0773; under CTCACATA, 0.186; under CTGGACCC, -0.213.
In the case of AAACCATA, the “PBM E-score” value amounted to 0.0822.
The figure for AGTTACTC is 0.0219; for ACTCCGAC it is 0.332.
AGTATATA: the “PBM E-score” value turned out to be 0.33.
Under CACGAGTG stands -0.0364; under CCAAGTCG, 0.00863.
The figure for ACTCCAGA is 0.0505; for CCTCCCCA it is 0.28.
Under GAAGAATC stands -0.1; under ATTATTGC, -0.0063; under ATGGGTCA, 0.263.
Regarding TACTCGCA, the “PBM E-score” value was determined as 0.263.
On to CGAGACTA, for which the “PBM E-score” value turned out to be 0.202.
Under GTGTGAGA stands 0.0943.
The figure for AACTGGGT is -0.041; for AGCTTCTA it is -0.278; for GGTGGTCA it is 0.00378.
Under TCAGTTAA stands -0.108.
In the case of CCCGCCAC, the “PBM E-score” value came out at 0.321.
The figure for CGGGTCAG is 0.204; for AGGGTGGA it is 0.0785; for ACTCCGAA it is 0.116.
The figure for GCACCTGA is -0.00933; for ACGACCCT it is -0.139; for ATGATTAG it is 0.317.
Under AATCATTC stands 0.251; under ACCAACAA, 0.359.
CGGCTAAC: the “PBM E-score” value is -0.0152.
For the sequence CTCAACTA, the “PBM E-score” value was 0.106.
The figure for AGCCATGG is 0.281; for AAGACTAG it is -0.209.
Under AGGACTAC stands 0.067; under TCTGCCAA, -0.205.
Under CATAGTCC stands 0.115.
On to AGCCAGTA, for which the “PBM E-score” value came out at 0.133.
The figure for CAGATTCA is -0.232; for ACTATGTA it is 0.207; for TAAAGGCA it is -0.226.
The figure for GCTCATAA is 0.0821.
With CAATCTAA, the “PBM E-score” value is -0.13.
Consider CATACTAG, for which the “PBM E-score” value was found to be 0.238.
Under ATGATGAG stands 0.196; under CCTCATCC, -0.182.
The figure for GTCACACA is 0.303; for CTGCATCC it is -0.157.
The figure for GAATTTCC is -0.0327; for AAATGCGA it is -0.00728.
For the sequence CAGTCGCA, the “PBM E-score” value was 0.0715.
Take GATTCGCA: the “PBM E-score” value is 0.276.
The figure for CCGAATCG is 0.101; for ATGTCAGC it is 0.072.
The figure for ACGACCTA is 0.143; for AGGATGAA it is -0.0977.
Under GCGCGCGC stands 0.379; under GCACAAGC, 0.0452.
As for CTGTCATA, the “PBM E-score” value was 0.0334.
The figure for AACACACA is 0.33.
Under AACCTCAG stands -0.103; under GGCGCGCA, 0.121.
Under CCAGTCCG stands -0.0813; under CTGGCTCA, 0.28.
ACTGGTCG: the “PBM E-score” value stood at 0.0753.
Under ATGGTTCC stands 0.318; under AACGAGTT, -0.117; under CGGACTCC, 0.2.
Under CAGACTCA stands 0.27; under CCCCACCC, 0.36; under CTTGAGTC, 0.333.
Take ACGCTTAC: the “PBM E-score” value is -0.205.
The figure for TCATGCGA is 0.285; for CAACTATC it is 0.125.
The figure for CTGGGTGA is 0.275; for ATACATAT it is 0.367.
